An excerpt weighted towards active compounds, which were near 21% of everything screened.
IL-1B inflam inh: inflammasome signaling inhibition, IL-1 beta readout | THP-1 LPS/ATP IL-1B secretion, AlphaLISA, 16 h; active compounds read low | activity change, % at 57.5 µM | hit rate 4.7% among 360,000 | AID 743279; in the data active means activity change below about -50%; inconclusive means mostly about -30% to -49%
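Secreted IL-1B measured by AlphaLISA bead assay after 16 h compound exposure of THP-1 cells; compounds (final up to 57.5 uM) added 1 h before LPS (250 ng/mL) and ATP (1.25 mM) stimulation; lower signal means less secretion.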
TDP1 cell CPT: DT40-hTDP1 cell growth loss with CPT | chicken DT40 Tdp1-/-;hTDP1 cells + 20 nM CPT, ATP luminescence, 48 h | Potency, µM (doses to about 46.2 µM), most hits filed as inhibitors | hit rate 12% among 420,000 | AID 686979; further: nearly all actives have a fitted effect of over 55% in size
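Chicken DT40 Tdp1-/- cells stably complemented with human TDP1 were seeded at 400 cells/well in medium containing 20 nM camptothecin, exposed to pin-transferred compounds, and grown at 37 °C for at least 48 hr. Viability was read as ATP luminescence.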
DRD3 antagonist: antagonists of human D3 dopamine receptor; P35462; D3R cells, DiscoveRx beta-arrestin luminescence, antagonist mode; active compounds read low; max response, negative = inhibition, %; hit rate 2.5% among 360,000; AID 652054; in the data active means max response below about -50%; inconclusive means no clear call, values can overlap the other calls
Target sequence (P35462 whole entry, looked up): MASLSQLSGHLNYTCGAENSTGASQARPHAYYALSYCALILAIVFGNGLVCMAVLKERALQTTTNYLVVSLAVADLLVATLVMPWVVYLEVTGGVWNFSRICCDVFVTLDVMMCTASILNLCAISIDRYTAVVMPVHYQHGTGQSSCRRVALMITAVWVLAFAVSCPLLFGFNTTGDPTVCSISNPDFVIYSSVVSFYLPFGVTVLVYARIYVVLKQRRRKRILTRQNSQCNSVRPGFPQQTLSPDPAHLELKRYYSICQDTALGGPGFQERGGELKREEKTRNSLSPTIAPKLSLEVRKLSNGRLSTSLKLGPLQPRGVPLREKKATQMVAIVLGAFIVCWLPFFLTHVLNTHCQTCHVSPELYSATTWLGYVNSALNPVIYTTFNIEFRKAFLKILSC
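Cells expressing the human receptor were seeded at 1500 cells/well, incubated overnight at 37 degrees C in 5% CO2, then exposed to library compounds with dopamine controls for 90 minutes at 37 degrees C before luminescent detection.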
DT40 TDP1 no CPT: qHTS for Inhibitors of human tyrosyl-DNA phosphodiesterase 1 (TDP1): qHTS in cells in absence of CPT; AID 686978, 2013; hit rate 15% among 420,000; DT40 Tdp1-/- hTDP1 cells, no CPT, ATP luminescence, 48 h; Potency, µM (titrated, usually from 46.2 µM), usual class: inhibitors; further: nearly all actives have a fitted effect of over 55% in size
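Growth kinetics read by CellTiter-Glo luminescence after ≥48 hr at 37 °C. Cells: DT40 Tdp1-/- stably carrying human TDP1, 400 per well, compound exposure in the absence of CPT (DMSO vehicle).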
DRD3 agonist: D3 dopamine receptor (human) agonism; P35462; D3R DiscoveRx beta-arrestin cells, luminescence, 90 min; max activation, %; hit rate 0.58% among 410,000; AID 652048; in the data active means max activation above about 30%
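Agonist mode: compounds and dopamine controls were applied to plated cells for 90 min at 37 degrees C after an overnight attachment at 1500 cells/well. Luminescent read-out followed 30 - 60 minutes at room temperature with DiscoveRx detection reagent.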
ClpP mod: qHTS Assay for Activators of ClpP | purified B. subtilis ClpP, FRET peptide cleavage, 20 min | ATP-dependent Clp protease proteolytic subunit (Bacillus subtilis (strain 168)), P80244 | hit rate 1.9% among 340,000 | Potency, µM (titrated, usually from 57.5 µM); active means well fitted falling curve with a large enough effect; inconclusive means small, poorly fitted or top-dose-only effect; inactive means no such curve, though single readings can be large or run the other way; further: the source files actives as falling curves though it sought activators and does not explain the sign; nearly all actives have a fitted effect of over 65% in size
Target sequence (P80244 whole entry, looked up): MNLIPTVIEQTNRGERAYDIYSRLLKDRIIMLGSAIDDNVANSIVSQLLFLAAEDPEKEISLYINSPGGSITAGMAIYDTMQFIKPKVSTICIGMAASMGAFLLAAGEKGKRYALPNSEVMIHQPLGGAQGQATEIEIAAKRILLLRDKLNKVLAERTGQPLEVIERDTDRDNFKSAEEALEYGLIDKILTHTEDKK
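FRET quenching reversal measured ClpP activation: 10 microg/mL B. subtilis ClpP at pH 8 with the FRET-FV decapeptide, read at 430 nm after 320 nm excitation. The 20-min minus 0-min signal was scaled between DMSO/no-enzyme wells and ADEP (5.8 microM final).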
Numbers stand for hits; - = inactive; ? = inconclusive; . = no result given. Unless noted, the call rests on the fitted dose curve; in most records, active means well fitted inhibition curve with a large enough effect; inconclusive means small, poorly fitted or top-dose-only effect; inactive means flat fitted curve, though single readings scatter.

SMILES	IL-1B inflam inh	TDP1 cell CPT	DRD3 antagonist	DT40 TDP1 no CPT	DRD3 agonist	ClpP mod
CCCc1[nH]nc2c1C(c1cccc(OC)c1)C(C#N)=C(N)O2 (stereo not drawn)	-	-	-	?	-	-
O=C(Nc1cccc(S(=O)(=O)NC2=NCCCCC2)c1)c1cc(-c2ccccc2Cl)nc2ccccc12	-	?	-	?	-	-
CCOc1nc2c(c(=O)n(C)c(=O)n2C)n1Cc1ccccc1Cl	-	16µM	-	12µM	-	-
Cc1cccc(-n2ncc3c(Nc4ccc(Oc5ccc(Cl)cc5)cc4)ncnc32)c1	.	18.4µM	.	14.6µM	-	-
CCc1nc(N2CCN(C(=O)c3ccccc3)CC2)c2c3c(sc2n1)CCCC3	-78	?	-	23µM	-	-
Cc1cc(NCCCO)n2c(nc3ccccc32)c1C#N	-	-	-	-	-	.
CNc1ncnc2sc(-c3ccccc3)cc12	-77	16µM	-	?	-	14µM
Cc1cc(C)n2nc(SC(C)C(=O)N(C)c3ccccc3)nc2n1 (stereo not drawn)	-	-	-	-	-	-
CCc1ccccc1NC1=NCC(=O)N1Cc1ccc(OC)cc1	-	?	-	-	-	-
Cc1c([C@@H]2C[C@H]3CN(Cc4cccc(Cl)c4)C(=O)[C@]34CCCN24)cnn1C	-	?	-	?	-	.
CCc1nnc2c3ccccc3nc(Nc3ccc(C(C)=O)cc3)n12	.	?	.	7.31µM	-	-
S=C(NCc1ccco1)N1CCN(c2ccc(Cl)cc2)CC1	-	-	-	23µM	-	.
COc1ccc(Nc2sc(C(=O)c3ccccc3)c(N)c2C(=O)Nc2cc(C)ccc2C)c(OC)c1	.	?	.	?	-	-
Cc1cc(=O)c2ccccc2n1CC(=O)NCc1ccccc1	-	18µM	-	?	-	-
Cc1cc(=O)n(CCCc2ccccc2)[nH]1	-	-	-67.1	-	-	-
CC(C)Cc1nn2c(=O)cc(COC(=O)c3ccc(NC(=O)CCc4ccccc4)cc3)nc2s1	.	-	.	-	-	-
CC1(NC(=O)NCc2ccccc2)CCS(=O)(=O)C1 (stereo not drawn)	-	-	-	-	-	-
Brc1c(CSc2nc3ccccc3s2)nc2ncccn12	-	-	-	?	-	28µM
OCCNc1nc(Nc2ccc(Br)cc2)nc2ccccc12	-101	5.8µM	-	6.5µM	-	.
Cc1cc2c(cc1S(=O)(=O)N(C)C1CCCCC1)OCC(=O)N2	-	?	-	23µM	-	-
NS(=O)(=O)c1ccc(S(=O)(=O)N(CCc2ccccc2)Cc2ccccn2)cc1	-	-	-	-	-	-
C=CCOc1cccc(C2/C(=C(/O)c3ccc(Cl)cc3)C(=O)C(=O)N2CCN2CCOCC2)c1 (stereo not drawn)	-	-	-56	-	-	-
Cc1cccc(C)c1NC(=O)C(c1ccc(C#N)cc1)n1c(=O)c(-c2ccccc2)nc2ccccc21 (stereo not drawn)	-50.1	-	-60.1	?	-	?
O=C(O)C1CC=CCC1C(=O)Nc1ccc(Oc2ccc(Cl)cc2)cc1 (stereo not drawn)	-	?	-	?	-	-
COc1cc(-c2cc3nc(NC4CCCCC4)ccn3n2)cc(OC)c1OC	-	16µM	-	10µM	-	-
SMILES	IL-1B inflam inh	TDP1 cell CPT	DRD3 antagonist	DT40 TDP1 no CPT	DRD3 agonist	ClpP mod
NC(=O)c1ccccc1NC(=S)NC(=O)CCc1ccccc1	-	3.7µM	?	2.6µM	-	-
CN(C)c1nc(-c2cccnc2)nc(-c2ccccc2)c1C#N	-	-	-	?	-	.
CC(C)(C)Cc1c(-c2cccc(Cl)c2)nc2ccc(Br)cn12	?	?	-109	?	-	-
O=C(CSCCOc1ccccc1)NCc1ccncc1	-	-	-	-	-	-
Cc1cccc(C)c1-n1ncc(C(=O)NC2CCCC2)c1C1CCN(C(=O)OC(C)(C)C)CC1	.	?	.	?	-	-
C[C@]12CCC3C(CC[C@H]4CCCC[C@]34C)C1CC[C@@]2(O)CNCCO (stereo partly drawn)	-	13µM	-	?	-	-
CC1Cc2ccccc2N1C(=O)c1ccc(N2CCCCC2)c([N+](=O)[O-])c1 (stereo not drawn)	-	?	-	?	-	-
COc1ccc(/C=C2\SC(N)=NC2=O)cc1Br	-	?	-	?	-	-
CCC(=O)N1c2ccc(S(=O)(=O)CCC(=O)NCc3ccc(OC)cc3)cc2CC1C (stereo not drawn)	.	?	.	?	-	-
CCCNC(=O)c1cc2n(n1)CCCN(Cc1ccc(F)cc1)C2=O	.	-	.	-	-	-
CN(C)CCCNc1oc(-c2ccccc2Cl)nc1S(=O)(=O)c1ccccc1	-	?	-72	?	-	-
COc1ccc(OC)c(S(=O)(=O)ON2C(=O)c3ccccc3C2=O)c1	-	2.3µM	-97	1.5µM	-	.
CC[C@H]1CCCCc2ccccc2[C@@H](C(=O)C[C@@H](O)CC(C)=O)OC1=O	-	15µM	-	?	-	-
Cc1ccc(S(=O)(=O)N2CCN(C(=O)c3cc(S(=O)(=O)N4CCOCC4)c(Cl)cc3Cl)CC2)cc1	-	?	-	?	-	-
O=C(NN1C(=O)c2cc(Br)ccc2NC1c1cc(Br)cc(Br)c1O)c1ccncc1 (stereo not drawn)	-	-	-66	-	-	.
CCc1ccc(C(=O)NNC(=O)OC)cc1	-	?	-	29.1µM	-	14.1µM
Cc1ccc(S(=O)(=O)N2CCOCC2)cc1NC(=O)CN1CCC(Cc2ccccc2)CC1	-	?	-	8.2µM	-	.
C[C@@H](C(=O)NC1CCCCC1)N1C(=O)N2CCc3c([nH]c4ccccc34)[C@@]2(C)C1=O	-	?	?	?	-	-
Cc1cc(=O)n2nc(N3CCCC(C(=O)NCc4ccccc4Cl)C3)sc2n1 (stereo not drawn)	-	-	-	-	-	-
COc1ccc(C(=O)N(Cc2ccco2)Cc2ccco2)cc1	.	?	.	?	-	-
Cc1cc2oc(=O)c3c(c2cc1OCc1nn[nH]n1)CCCC3	-	-	-	-	-	25µM
CO/N=C/C(=N\Nc1ccc(OC)cc1)C(=O)c1ccc(F)cc1	-	?	-	?	-	.
